Common to all, as to assay: DAPPL (digital affinity profiling via proximity ligation, sequencing); 10 mM Tris-HCl pH 7.5, 50 mM NaCl, 1 mM DTT, 4% glycerol, room temperature, 30 min; GST-TFs on glutathione beads, 16-mer random dsDNA library, 0.1% formaldehyde crosslink after washing; high values mean tight binding
Conditions in all cases: protein: recombinant; tags: N-terminal GST; dsDNA, one strand shown

The target of one test is T1, FLI1 (Homo sapiens, UniProt Q01543 1-452).
T1 sequence: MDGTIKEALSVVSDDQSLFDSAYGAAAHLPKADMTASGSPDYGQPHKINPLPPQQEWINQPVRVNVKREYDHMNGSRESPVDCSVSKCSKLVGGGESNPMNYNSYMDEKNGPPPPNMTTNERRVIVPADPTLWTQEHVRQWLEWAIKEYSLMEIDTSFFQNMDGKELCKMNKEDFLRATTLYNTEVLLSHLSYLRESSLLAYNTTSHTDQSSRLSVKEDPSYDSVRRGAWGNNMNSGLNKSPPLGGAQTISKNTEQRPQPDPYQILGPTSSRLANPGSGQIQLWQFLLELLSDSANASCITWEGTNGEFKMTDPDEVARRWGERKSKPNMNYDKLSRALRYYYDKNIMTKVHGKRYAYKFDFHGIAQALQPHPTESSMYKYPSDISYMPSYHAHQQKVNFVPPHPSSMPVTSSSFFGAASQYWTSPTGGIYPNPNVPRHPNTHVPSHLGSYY
In outline: (§1)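 Pools of DNA-barcoded human transcription factors, expressed in yeast as GST fusions on glutathione beads and combined with a tag-only sample, were incubated with 200 nmole of a 16-mer random double-stranded DNA library. Incubation took 30 min at room temperature in Tris/NaCl/DTT/glycerol buffer and was followed by washing, 0.1% formaldehyde crosslinking, proximity ligation (BsaI/T4 ligase, 1 h, 37 °C), PCR amplification and sequencing on an Illumina NextSeq500. Binding signal is the ratio of a hexamer's read frequency for a factor to its frequency for the tag-only sample.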

For another test, the target named is T2, ELK1 (Homo sapiens, UniProt P19419 1-428).
T2 sequence: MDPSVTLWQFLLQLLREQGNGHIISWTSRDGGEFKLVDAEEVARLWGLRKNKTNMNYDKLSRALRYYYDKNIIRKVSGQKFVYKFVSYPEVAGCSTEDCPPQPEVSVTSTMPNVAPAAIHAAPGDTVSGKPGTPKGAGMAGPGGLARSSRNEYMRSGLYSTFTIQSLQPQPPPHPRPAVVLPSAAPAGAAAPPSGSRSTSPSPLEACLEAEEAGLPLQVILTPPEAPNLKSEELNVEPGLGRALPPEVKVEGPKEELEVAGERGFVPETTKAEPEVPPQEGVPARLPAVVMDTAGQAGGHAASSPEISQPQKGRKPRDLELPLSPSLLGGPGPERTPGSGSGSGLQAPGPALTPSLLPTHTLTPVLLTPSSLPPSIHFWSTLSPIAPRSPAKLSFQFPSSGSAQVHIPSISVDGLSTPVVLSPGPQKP
An outline of the steps: as §1

The target of another test is T3, GABPA (Homo sapiens, UniProt Q06546 1-454).
T3 sequence: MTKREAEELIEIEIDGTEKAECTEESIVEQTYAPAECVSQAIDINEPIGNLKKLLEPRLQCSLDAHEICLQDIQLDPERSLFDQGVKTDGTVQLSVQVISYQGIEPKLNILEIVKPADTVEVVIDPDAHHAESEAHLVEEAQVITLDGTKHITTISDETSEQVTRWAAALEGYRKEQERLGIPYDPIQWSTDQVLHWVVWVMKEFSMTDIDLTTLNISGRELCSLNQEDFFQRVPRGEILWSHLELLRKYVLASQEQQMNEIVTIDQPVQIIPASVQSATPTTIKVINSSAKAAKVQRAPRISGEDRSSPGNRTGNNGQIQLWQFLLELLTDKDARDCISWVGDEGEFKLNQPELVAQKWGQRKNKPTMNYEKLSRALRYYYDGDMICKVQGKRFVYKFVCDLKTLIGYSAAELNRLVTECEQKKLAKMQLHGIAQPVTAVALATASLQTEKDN
An outline of the steps:
as §1

Another test has as its target T4, ERG (Homo sapiens, UniProt P11308 1-479).
T4 sequence: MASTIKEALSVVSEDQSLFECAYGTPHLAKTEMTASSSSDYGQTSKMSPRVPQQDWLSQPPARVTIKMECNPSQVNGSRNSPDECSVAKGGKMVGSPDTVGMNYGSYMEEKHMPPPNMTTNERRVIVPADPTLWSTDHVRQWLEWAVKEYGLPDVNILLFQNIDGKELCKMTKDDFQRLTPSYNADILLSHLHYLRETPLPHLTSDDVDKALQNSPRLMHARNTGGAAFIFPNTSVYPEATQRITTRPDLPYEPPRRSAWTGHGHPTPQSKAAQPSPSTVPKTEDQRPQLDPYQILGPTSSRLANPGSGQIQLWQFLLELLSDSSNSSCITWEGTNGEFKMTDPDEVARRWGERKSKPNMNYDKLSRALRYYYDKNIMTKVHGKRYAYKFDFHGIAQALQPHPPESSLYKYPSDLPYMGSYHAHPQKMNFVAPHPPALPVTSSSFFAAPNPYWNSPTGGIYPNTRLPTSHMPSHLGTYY
An outline of the steps: as §1

Another test has as its target ELF1 (Homo sapiens, UniProt P32519 1-619). An outline of the steps: as §1
The target in the next test is T5, EHF (Homo sapiens, UniProt Q9NZC4 1-300).
T5 sequence: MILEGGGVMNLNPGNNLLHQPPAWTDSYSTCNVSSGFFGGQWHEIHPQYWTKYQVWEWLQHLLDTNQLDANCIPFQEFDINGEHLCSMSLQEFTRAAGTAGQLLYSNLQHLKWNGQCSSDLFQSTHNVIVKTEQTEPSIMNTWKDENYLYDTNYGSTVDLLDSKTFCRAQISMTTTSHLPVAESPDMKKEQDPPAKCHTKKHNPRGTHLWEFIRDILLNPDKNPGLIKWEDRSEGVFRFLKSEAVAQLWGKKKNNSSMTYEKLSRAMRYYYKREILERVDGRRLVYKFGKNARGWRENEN
In outline: as §1

Another test deals with SPI1 (Homo sapiens, UniProt P17947 1-270). An outline of the steps: as §1
Another test concerns the target SPIB (Homo sapiens, UniProt Q01892 1-262). In outline:
as §1

In another test the target is T6, FEV (Homo sapiens, UniProt Q99581 1-238).
T6 sequence: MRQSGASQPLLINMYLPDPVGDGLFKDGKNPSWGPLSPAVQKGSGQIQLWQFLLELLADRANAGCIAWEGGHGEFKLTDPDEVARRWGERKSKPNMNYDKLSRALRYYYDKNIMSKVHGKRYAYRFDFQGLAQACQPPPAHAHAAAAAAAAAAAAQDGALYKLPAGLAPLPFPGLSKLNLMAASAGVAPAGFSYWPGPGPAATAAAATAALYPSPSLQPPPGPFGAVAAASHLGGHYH
In outline: as §1

The target of another test is ETV5 (Homo sapiens, UniProt P41161 1-510). In outline:
as §1

In a further test the target is T7, SPIC (Homo sapiens, UniProt Q8N5J4 1-248).
T7 sequence: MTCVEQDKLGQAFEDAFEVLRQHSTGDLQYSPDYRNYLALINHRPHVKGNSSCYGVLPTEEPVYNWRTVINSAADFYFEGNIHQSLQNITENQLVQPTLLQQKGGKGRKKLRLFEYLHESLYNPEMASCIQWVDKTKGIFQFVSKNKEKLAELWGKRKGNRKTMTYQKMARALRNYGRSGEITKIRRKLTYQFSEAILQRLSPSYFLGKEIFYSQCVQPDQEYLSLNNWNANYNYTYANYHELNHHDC
An outline of the steps:
as §1

Another test deals with ELF4 (Homo sapiens, UniProt Q99607 1-663). An outline of the steps: as §1
Sequence of ELF4 (Q99607 whole entry): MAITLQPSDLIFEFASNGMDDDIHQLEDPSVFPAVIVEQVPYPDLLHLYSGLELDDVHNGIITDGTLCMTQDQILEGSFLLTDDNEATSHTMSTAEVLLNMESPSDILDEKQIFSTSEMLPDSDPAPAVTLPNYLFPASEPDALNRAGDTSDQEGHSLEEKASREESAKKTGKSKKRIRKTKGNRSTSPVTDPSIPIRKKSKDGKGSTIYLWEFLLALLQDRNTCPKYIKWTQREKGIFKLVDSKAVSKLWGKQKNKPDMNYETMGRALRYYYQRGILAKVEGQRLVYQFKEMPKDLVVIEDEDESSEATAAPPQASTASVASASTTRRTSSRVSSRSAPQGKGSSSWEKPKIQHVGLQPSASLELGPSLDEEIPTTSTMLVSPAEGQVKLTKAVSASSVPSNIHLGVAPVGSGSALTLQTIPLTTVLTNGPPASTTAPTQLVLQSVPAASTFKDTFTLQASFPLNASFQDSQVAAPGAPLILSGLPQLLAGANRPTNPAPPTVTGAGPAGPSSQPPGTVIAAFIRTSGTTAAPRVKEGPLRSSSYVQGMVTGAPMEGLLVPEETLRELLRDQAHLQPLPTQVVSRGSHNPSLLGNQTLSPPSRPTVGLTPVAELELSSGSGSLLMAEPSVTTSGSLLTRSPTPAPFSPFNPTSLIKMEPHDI
For another test, the target named is ETV1 (Homo sapiens, UniProt P50549 1-477). An outline of the steps: as §1
Sequence of ETV1 (P50549 whole entry): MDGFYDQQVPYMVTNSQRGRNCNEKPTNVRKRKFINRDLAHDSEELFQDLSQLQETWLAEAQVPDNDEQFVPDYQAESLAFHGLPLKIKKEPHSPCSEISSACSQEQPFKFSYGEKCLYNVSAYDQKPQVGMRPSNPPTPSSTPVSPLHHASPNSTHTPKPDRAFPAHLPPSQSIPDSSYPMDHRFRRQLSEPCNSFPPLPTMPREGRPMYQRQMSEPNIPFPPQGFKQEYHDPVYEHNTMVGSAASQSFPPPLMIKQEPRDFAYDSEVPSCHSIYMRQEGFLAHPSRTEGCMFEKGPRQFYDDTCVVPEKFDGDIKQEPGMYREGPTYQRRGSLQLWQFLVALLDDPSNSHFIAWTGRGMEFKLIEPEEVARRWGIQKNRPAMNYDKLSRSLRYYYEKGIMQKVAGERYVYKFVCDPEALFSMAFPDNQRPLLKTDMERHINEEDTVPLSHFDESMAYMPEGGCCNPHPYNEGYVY
For a further test, the target named is T8, ETV3L (Homo sapiens, UniProt Q6ZN32 1-361).
T8 sequence: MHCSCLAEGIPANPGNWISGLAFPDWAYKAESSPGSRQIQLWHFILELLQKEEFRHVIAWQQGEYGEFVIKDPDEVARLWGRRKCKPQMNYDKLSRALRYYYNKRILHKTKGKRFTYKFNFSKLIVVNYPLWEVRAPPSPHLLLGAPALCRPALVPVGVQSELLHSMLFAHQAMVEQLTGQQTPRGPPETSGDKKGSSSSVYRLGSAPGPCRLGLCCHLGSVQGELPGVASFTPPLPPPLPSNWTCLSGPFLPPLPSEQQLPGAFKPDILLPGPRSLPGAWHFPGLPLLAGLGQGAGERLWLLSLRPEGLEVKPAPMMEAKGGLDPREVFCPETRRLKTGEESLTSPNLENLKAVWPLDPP
An outline of the steps: as §1

For a further test, the target named is T9, ETS2 (Homo sapiens, UniProt P15036 1-469).
T9 sequence: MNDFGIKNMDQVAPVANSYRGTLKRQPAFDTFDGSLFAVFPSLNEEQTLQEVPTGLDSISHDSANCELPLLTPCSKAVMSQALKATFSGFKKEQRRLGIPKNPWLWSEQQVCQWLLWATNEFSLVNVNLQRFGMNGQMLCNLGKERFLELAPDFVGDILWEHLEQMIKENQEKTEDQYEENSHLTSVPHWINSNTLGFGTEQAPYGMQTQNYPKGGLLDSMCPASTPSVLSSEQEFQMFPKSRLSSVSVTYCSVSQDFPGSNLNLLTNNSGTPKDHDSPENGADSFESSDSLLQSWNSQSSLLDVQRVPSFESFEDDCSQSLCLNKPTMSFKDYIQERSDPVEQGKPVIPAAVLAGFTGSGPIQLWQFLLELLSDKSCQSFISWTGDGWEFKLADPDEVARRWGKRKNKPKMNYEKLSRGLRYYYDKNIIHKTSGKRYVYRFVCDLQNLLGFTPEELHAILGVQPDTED
An outline of the steps:
as §1

The next test has as its target T10, SPDEF (Homo sapiens, UniProt O95238 1-335).
T10 sequence: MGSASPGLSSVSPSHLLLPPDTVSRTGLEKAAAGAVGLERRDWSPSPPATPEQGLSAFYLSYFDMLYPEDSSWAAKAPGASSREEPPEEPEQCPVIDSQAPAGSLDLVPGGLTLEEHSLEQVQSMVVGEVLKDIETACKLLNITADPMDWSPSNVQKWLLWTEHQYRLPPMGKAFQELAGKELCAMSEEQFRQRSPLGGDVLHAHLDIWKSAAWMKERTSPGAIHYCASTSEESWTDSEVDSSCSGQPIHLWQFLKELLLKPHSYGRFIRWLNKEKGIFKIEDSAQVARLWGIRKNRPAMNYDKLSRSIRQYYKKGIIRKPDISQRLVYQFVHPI
An outline of the steps:
as §1

A further test deals with T11, ELF5 (Homo sapiens, UniProt Q9UKW6-2 1-255).
T11 sequence: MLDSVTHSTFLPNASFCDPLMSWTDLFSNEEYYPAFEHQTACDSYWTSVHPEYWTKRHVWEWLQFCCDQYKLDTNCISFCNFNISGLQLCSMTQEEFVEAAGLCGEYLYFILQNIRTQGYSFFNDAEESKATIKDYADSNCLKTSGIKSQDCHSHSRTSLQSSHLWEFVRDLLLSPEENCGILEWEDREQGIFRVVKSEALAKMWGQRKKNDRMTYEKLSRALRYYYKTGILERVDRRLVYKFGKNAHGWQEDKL
In outline:
as §1

Another test has as its target T12, ETV3 (Homo sapiens, UniProt P41162-2 1-143).
T12 sequence: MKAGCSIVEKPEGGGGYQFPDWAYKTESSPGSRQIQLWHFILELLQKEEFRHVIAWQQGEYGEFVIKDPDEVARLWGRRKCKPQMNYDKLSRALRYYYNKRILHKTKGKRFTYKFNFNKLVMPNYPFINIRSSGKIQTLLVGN
An outline of the steps: as §1

The target of a further test is ETV6 (Homo sapiens, UniProt P41212 1-452). In outline: as §1
Sequence of ETV6 (P41212 whole entry): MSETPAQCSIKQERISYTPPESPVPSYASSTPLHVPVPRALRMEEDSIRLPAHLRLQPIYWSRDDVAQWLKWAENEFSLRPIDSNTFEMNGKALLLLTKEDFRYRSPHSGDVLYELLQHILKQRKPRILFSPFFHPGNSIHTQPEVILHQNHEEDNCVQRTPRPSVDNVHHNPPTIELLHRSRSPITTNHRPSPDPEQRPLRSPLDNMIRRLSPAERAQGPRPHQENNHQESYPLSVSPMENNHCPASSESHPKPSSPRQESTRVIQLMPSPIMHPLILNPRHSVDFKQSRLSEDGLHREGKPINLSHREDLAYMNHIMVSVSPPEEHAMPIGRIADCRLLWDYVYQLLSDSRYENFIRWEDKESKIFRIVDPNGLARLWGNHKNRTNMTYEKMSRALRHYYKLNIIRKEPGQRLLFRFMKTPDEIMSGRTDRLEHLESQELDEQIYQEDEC

Sequence of SPIB (Q01892 whole entry): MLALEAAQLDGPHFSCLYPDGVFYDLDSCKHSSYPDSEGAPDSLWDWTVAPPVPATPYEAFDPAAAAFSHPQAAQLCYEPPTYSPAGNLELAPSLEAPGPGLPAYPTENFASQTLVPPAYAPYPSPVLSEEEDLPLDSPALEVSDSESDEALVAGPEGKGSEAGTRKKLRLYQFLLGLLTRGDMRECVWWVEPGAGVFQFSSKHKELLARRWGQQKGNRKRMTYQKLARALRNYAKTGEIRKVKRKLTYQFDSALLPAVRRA
Sequence of ELF1 (P32519 whole entry): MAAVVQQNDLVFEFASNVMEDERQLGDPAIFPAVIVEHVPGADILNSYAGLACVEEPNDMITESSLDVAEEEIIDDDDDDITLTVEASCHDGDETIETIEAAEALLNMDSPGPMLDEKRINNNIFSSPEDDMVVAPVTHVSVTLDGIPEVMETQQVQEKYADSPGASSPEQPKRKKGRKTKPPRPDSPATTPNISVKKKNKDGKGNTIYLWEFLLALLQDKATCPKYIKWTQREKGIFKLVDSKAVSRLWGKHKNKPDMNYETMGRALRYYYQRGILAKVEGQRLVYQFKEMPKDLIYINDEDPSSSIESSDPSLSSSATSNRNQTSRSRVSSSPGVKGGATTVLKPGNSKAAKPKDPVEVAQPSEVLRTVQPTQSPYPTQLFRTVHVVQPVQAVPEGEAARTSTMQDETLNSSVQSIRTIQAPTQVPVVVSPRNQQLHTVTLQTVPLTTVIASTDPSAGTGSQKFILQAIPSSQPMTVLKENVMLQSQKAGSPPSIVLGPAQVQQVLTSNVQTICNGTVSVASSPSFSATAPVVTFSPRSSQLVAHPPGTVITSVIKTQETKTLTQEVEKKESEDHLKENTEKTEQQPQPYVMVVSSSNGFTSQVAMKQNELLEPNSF
Sequence of ETV5 (P41161 whole entry): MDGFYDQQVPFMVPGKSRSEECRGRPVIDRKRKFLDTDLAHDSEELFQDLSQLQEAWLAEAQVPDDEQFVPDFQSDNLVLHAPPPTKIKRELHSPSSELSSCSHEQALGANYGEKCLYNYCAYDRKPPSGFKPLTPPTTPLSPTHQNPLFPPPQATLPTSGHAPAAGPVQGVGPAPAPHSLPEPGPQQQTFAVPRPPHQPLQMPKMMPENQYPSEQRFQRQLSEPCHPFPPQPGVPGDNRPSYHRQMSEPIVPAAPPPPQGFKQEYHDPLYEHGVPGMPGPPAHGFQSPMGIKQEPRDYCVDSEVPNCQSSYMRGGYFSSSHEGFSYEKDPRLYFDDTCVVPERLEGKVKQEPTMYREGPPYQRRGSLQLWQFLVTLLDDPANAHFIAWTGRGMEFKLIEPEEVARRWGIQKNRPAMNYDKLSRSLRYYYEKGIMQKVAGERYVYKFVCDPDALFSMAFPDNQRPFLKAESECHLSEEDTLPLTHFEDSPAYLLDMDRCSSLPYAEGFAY

With TTGCCG, the binding signal with FLI1 is 1.2 fold enrichment (6-mer frequency, TF over GST control); with ELK1, 1.14 fold enrichment (6-mer frequency, TF over GST control); in the test with GABPA it was 1.16 fold enrichment (6-mer frequency, TF over GST control); with ERG, 1.04 fold enrichment (6-mer frequency, TF over GST control); with ELF1, 1.03 fold enrichment (6-mer frequency, TF over GST control); with EHF, 1.19 fold enrichment (6-mer frequency, TF over GST control). The binding signal is 1.12 fold enrichment (6-mer frequency, TF over GST control) with SPI1; 1.12 fold enrichment (6-mer frequency, TF over GST control) in the test with SPIB; 1.12 fold enrichment (6-mer frequency, TF over GST control) in the test with FEV; 1.12 fold enrichment (6-mer frequency, TF over GST control) with ETV5; 1.08 fold enrichment (6-mer frequency, TF over GST control) in the test with SPIC; 1.12 fold enrichment (6-mer frequency, TF over GST control) with ELF4. The binding signal with ETV1 was 1.09 fold enrichment (6-mer frequency, TF over GST control); in the test with ETV3L, 1.11 fold enrichment (6-mer frequency, TF over GST control); with ETS2, 1.12 fold enrichment (6-mer frequency, TF over GST control); with SPDEF it was 1.13 fold enrichment (6-mer frequency, TF over GST control); with ELF5, 1.07 fold enrichment (6-mer frequency, TF over GST control); with ETV3 it was 1.1 fold enrichment (6-mer frequency, TF over GST control). In addition, in the test with ETV6, the binding signal was 1.08 fold enrichment (6-mer frequency, TF over GST control).

(Values after paper PMC7862700, “An all-to-all approach to the identification of sequence-specific readers for epigenetic DNA modifications on cytosine”.)
